Some targets named below: ALX3 (Homo sapiens, UniProt O95076 139-225, N203Q); PITX2 (Homo sapiens, UniProt Q99697 72-157); SHOX (Homo sapiens, UniProt O15266 103-189); HOXD13 (Homo sapiens, UniProt P35453 263-343, T313R); CRX (Homo sapiens, UniProt O43186 26-111, R41L).
Assay in all cases: PBM; 200 nM protein, PBS
Common to all, as to conditions: dsDNA, one strand shown

For experiment [1], the target named is HOXB4 (Homo sapiens, UniProt P17483 148-234).
Experiment [2] addresses HOXB4 (Homo sapiens, UniProt P17483 148-234, V174I).
Experiment [3] has as its target MSX2 (Homo sapiens, UniProt P35548 130-214, R199I).
The target in experiment [4] is MSX2 (Homo sapiens, UniProt P35548 130-214).
MSX2 (Homo sapiens, UniProt P35548 130-214), sequence (P35548 130-214): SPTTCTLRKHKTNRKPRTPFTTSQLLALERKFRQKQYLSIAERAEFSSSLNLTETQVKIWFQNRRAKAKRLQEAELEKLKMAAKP
In experiment [5] the target is MSX2 (Homo sapiens, UniProt P35548 130-214, F161Y).
MSX2 (Homo sapiens, UniProt P35548 130-214, F161Y), sequence (P35548 130-214 F161Y): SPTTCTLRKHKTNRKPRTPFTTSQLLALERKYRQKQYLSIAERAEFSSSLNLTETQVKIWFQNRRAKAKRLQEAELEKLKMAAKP
Experiment [6] concerns the target PROP1 (Homo sapiens, UniProt O75360 56-141).
Experiment [7] addresses PROP1 (Homo sapiens, UniProt O75360 56-141, R99H).
Experiment [8] has as its target PROP1 (Homo sapiens, UniProt O75360 56-141, F88S).

HOXB4 (Homo sapiens, UniProt P17483 148-234), sequence (P17483 148-234): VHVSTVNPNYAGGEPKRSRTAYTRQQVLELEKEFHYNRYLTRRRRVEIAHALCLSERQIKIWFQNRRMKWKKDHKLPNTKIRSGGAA
PROP1 (Homo sapiens, UniProt O75360 56-141, R99H), sequence (O75360 56-141 R99H): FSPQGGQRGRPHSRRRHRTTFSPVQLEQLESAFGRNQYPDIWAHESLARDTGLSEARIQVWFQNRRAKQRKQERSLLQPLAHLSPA
PROP1 (Homo sapiens, UniProt O75360 56-141), sequence (O75360 56-141): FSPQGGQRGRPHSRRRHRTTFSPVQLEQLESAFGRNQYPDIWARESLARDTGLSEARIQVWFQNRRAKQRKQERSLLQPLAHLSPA
HOXB4 (Homo sapiens, UniProt P17483 148-234, V174I), sequence (P17483 148-234 V174I): as the sequence (P17483 148-234) above, with V27I counted along it
PROP1 (Homo sapiens, UniProt O75360 56-141, F88S), sequence (O75360 56-141 F88S): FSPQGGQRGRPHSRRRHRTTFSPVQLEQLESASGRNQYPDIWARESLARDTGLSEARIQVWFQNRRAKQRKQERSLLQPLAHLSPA
SHOX, sequence (O15266 103-189): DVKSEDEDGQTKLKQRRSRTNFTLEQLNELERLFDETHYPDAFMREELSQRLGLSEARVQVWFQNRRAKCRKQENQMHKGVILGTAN
MSX2 (Homo sapiens, UniProt P35548 130-214, R199I), sequence (P35548 130-214 R199I): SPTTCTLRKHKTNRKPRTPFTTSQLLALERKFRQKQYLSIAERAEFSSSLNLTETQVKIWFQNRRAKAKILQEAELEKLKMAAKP
ALX3, sequence (O95076 139-225 N203Q): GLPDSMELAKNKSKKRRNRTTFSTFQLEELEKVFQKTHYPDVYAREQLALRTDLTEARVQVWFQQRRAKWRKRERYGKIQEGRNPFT
HOXD13, sequence (P35453 263-343 T313R): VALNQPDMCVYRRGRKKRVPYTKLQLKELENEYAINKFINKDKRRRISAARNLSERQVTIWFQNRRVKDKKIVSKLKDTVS
CRX, sequence (O43186 26-111 R41L): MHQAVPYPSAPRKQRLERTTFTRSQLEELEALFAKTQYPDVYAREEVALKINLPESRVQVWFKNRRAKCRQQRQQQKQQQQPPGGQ

In the case of CACGCCGA, the binding signal in the experiment with HOXB4 [1] is 7.66 upbm affinity estimate (log intensity, higher = more binding, comparable within an allelic series); in the experiment with HOXB4 [2], 7.67 upbm affinity estimate (log intensity, higher = more binding, comparable within an allelic series).

As to CACGTGGG, the binding signal was 7.46 upbm affinity estimate (log intensity, higher = more binding, comparable within an allelic series) with HOXB4 [1] and 7.46 upbm affinity estimate (log intensity, higher = more binding, comparable within an allelic series) in the experiment with HOXB4 [2].

For the sequence GCAATTTA, the binding signal in the experiment with HOXB4 [1] is 11.5 upbm affinity estimate (log intensity, higher = more binding, comparable within an allelic series); with HOXB4 [2], 11.7 upbm affinity estimate (log intensity, higher = more binding, comparable within an allelic series).

As for GTGATGGA, the binding signal with HOXB4 [1] is 9.37 upbm affinity estimate (log intensity, higher = more binding, comparable within an allelic series); with HOXB4 [2], 9.3 upbm affinity estimate (log intensity, higher = more binding, comparable within an allelic series).

For CGTGCCGC, the binding signal is 7.33 upbm affinity estimate (log intensity, higher = more binding, comparable within an allelic series) with HOXB4 [1]; 7.57 upbm affinity estimate (log intensity, higher = more binding, comparable within an allelic series) in the experiment with HOXB4 [2]; 9.41 upbm affinity estimate (log intensity, higher = more binding, comparable within an allelic series) in the experiment with MSX2 [3]; 9.35 upbm affinity estimate (log intensity, higher = more binding, comparable within an allelic series) with MSX2 [4]; 9.43 upbm affinity estimate (log intensity, higher = more binding, comparable within an allelic series) with MSX2 [5].

For the sequence ACTAATAA, the binding signal was 12 upbm affinity estimate (log intensity, higher = more binding, comparable within an allelic series) with HOXB4 [1]; 12.5 upbm affinity estimate (log intensity, higher = more binding, comparable within an allelic series) in the experiment with HOXB4 [2]; 8.53 upbm affinity estimate (log intensity, higher = more binding, comparable within an allelic series) in the experiment with ALX3.

In the case of GTCCCAAC, the binding signal with HOXB4 [1] was 7.52 upbm affinity estimate (log intensity, higher = more binding, comparable within an allelic series); with HOXB4 [2], 7.63 upbm affinity estimate (log intensity, higher = more binding, comparable within an allelic series).

CGGGCTGC: the binding signal is 7.97 upbm affinity estimate (log intensity, higher = more binding, comparable within an allelic series) with HOXB4 [1]; 7.82 upbm affinity estimate (log intensity, higher = more binding, comparable within an allelic series) with HOXB4 [2]; 9.39 upbm affinity estimate (log intensity, higher = more binding, comparable within an allelic series) with MSX2 [3]; 9.57 upbm affinity estimate (log intensity, higher = more binding, comparable within an allelic series) with MSX2 [4]; 6.7 upbm affinity estimate (log intensity, higher = more binding, comparable within an allelic series) in the experiment with PROP1 [6]; 6.83 upbm affinity estimate (log intensity, higher = more binding, comparable within an allelic series) with PROP1 [7]. In addition, the binding signal is 6.68 upbm affinity estimate (log intensity, higher = more binding, comparable within an allelic series) in the experiment with PROP1 [8] and 9.57 upbm affinity estimate (log intensity, higher = more binding, comparable within an allelic series) with MSX2 [5].

Take AGATGATG: the binding signal in the experiment with HOXB4 [1] was 10.8 upbm affinity estimate (log intensity, higher = more binding, comparable within an allelic series); with HOXB4 [2], 11.1 upbm affinity estimate (log intensity, higher = more binding, comparable within an allelic series).

With GCTCCCCC, the binding signal with HOXB4 [1] is 7.43 upbm affinity estimate (log intensity, higher = more binding, comparable within an allelic series); with HOXB4 [2] it was 7.43 upbm affinity estimate (log intensity, higher = more binding, comparable within an allelic series).

Regarding TAGATTGA, the binding signal was 10.2 upbm affinity estimate (log intensity, higher = more binding, comparable within an allelic series) with HOXB4 [1] and 10.3 upbm affinity estimate (log intensity, higher = more binding, comparable within an allelic series) with HOXB4 [2].

As for ATAAGCGC, the binding signal with HOXB4 [1] is 9.9 upbm affinity estimate (log intensity, higher = more binding, comparable within an allelic series); with HOXB4 [2] it was 10 upbm affinity estimate (log intensity, higher = more binding, comparable within an allelic series).

Turning to AGCTTGGA, the binding signal with HOXB4 [1] is 7.7 upbm affinity estimate (log intensity, higher = more binding, comparable within an allelic series); in the experiment with HOXB4 [2], 7.63 upbm affinity estimate (log intensity, higher = more binding, comparable within an allelic series).

Regarding CCGTGCGC, the binding signal with HOXB4 [1] is 7.73 upbm affinity estimate (log intensity, higher = more binding, comparable within an allelic series); with HOXB4 [2], 7.75 upbm affinity estimate (log intensity, higher = more binding, comparable within an allelic series); in the experiment with PITX2, 7.97 upbm affinity estimate (log intensity, higher = more binding, comparable within an allelic series).

On to GAAAAGTA, for which, in the experiment with SHOX, the binding signal is 7.94 upbm affinity estimate (log intensity, higher = more binding, comparable within an allelic series).

Turning to CCAGATAA, in the experiment with SHOX, the binding signal is 8.47 upbm affinity estimate (log intensity, higher = more binding, comparable within an allelic series).

Take AATATCGA: the binding signal with SHOX is 8.49 upbm affinity estimate (log intensity, higher = more binding, comparable within an allelic series).

For the sequence AATATAAA, the binding signal with HOXB4 [1] was 10.6 upbm affinity estimate (log intensity, higher = more binding, comparable within an allelic series); with HOXB4 [2], 10.7 upbm affinity estimate (log intensity, higher = more binding, comparable within an allelic series); with HOXD13, 10.7 upbm affinity estimate (log intensity, higher = more binding, comparable within an allelic series).

On to GGATTCCC, for which the binding signal with HOXB4 [1] is 7.58 upbm affinity estimate (log intensity, higher = more binding, comparable within an allelic series); with HOXB4 [2], 7.52 upbm affinity estimate (log intensity, higher = more binding, comparable within an allelic series); in the experiment with PROP1 [6], 6.63 upbm affinity estimate (log intensity, higher = more binding, comparable within an allelic series); with PROP1 [7], 6.7 upbm affinity estimate (log intensity, higher = more binding, comparable within an allelic series); with PROP1 [8] it was 6.49 upbm affinity estimate (log intensity, higher = more binding, comparable within an allelic series).

On to GTTAGTCA, for which the binding signal with SHOX is 8.37 upbm affinity estimate (log intensity, higher = more binding, comparable within an allelic series).

Regarding GATTGAGA, in the experiment with SHOX, the binding signal was 8.1 upbm affinity estimate (log intensity, higher = more binding, comparable within an allelic series).

Turning to GTGCTTAA, the binding signal with SHOX was 9.04 upbm affinity estimate (log intensity, higher = more binding, comparable within an allelic series).

For AGCATTAG, the binding signal was 10.5 upbm affinity estimate (log intensity, higher = more binding, comparable within an allelic series) with HOXB4 [1]; 10.7 upbm affinity estimate (log intensity, higher = more binding, comparable within an allelic series) with HOXB4 [2]; 10.1 upbm affinity estimate (log intensity, higher = more binding, comparable within an allelic series) with CRX.

In the case of AGTAAACG, in the experiment with SHOX, the binding signal was 8.05 upbm affinity estimate (log intensity, higher = more binding, comparable within an allelic series).

Take ATTATGCC: the binding signal in the experiment with SHOX was 9.49 upbm affinity estimate (log intensity, higher = more binding, comparable within an allelic series).

ACAATCAA: the binding signal with SHOX is 8.45 upbm affinity estimate (log intensity, higher = more binding, comparable within an allelic series).

On to AATGGTAC, for which, in the experiment with SHOX, the binding signal is 8.43 upbm affinity estimate (log intensity, higher = more binding, comparable within an allelic series).

GCCTCTCC: the binding signal with HOXB4 [1] was 7.31 upbm affinity estimate (log intensity, higher = more binding, comparable within an allelic series); with HOXB4 [2], 7.24 upbm affinity estimate (log intensity, higher = more binding, comparable within an allelic series); in the experiment with PROP1 [6] it was 6.75 upbm affinity estimate (log intensity, higher = more binding, comparable within an allelic series); in the experiment with PROP1 [7], 6.63 upbm affinity estimate (log intensity, higher = more binding, comparable within an allelic series); with PROP1 [8] it was 6.67 upbm affinity estimate (log intensity, higher = more binding, comparable within an allelic series).

Consider TCAAGTAA, for which the binding signal in the experiment with SHOX is 8.54 upbm affinity estimate (log intensity, higher = more binding, comparable within an allelic series).

(Values after PMC11006913.)
